# Results published in PubChem BioAssay.
# Measured potencies and affinities stand elsewhere. Results filed as inconclusive are left out. A number with no mark means an inactive call. Active and inactive are the calls of the source. Unless noted, no rule for the calls is given here.
# Assay: inhibitors of CMV-promoter luciferase reporter, dose response, counter-screen for Pax8 inhibitor project, cell-based, HEK293, luminescence, dry powder (AID 743020;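 active = signal-lowering compounds whose fitted half-maximal concentration is at or below twice the top tested dose in every run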;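 also: HEK293 cells stably expressing the CMV luciferase reporter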)
# Conditions: SteadyGlo luminescence, 24 h; series mostly up to 35 µM
row,SMILES,outcome
1,COc1ccc(S(=O)(=O)N2CCCCN3[C@H](CO)[C@H](c4ccc(C#CC(C)C)cc4)[C@H]3C2)cc1,inactive
2,COc1ccc(S(=O)(=O)Nc2ccc3c(c2)C(=O)N([C@@H](C)CO)C[C@H](C)[C@H](CN(C)Cc2ccc(C(F)(F)F)cc2)OCCCC[C@H](C)O3)cc1,inactive
3,N#C[C@H]1[C@@H](c2ccc(C#Cc3ccc(F)cc3)cc2)[C@H](CO)N1C(=O)Nc1ccc(F)cc1,inactive

# Assay: non-specific cell cytotoxicity, dose response, cytotoxicity control for PAX8 inhibitor project, plate reader, dry powder samples (AID 743021)
# Conditions: cell line, non-specific cytotoxicity counter-screen; series mostly up to 35 µM
SMILES,outcome,"activity change, negative = cytotoxicity"
CN[C@H]1CCc2cc(OC)c(OC)c(OC)c2-c2ccc(OC)c(=O)cc21,inactive,
CC(C)(C)C(=O)Nc1ccc(NC(=O)c2ccco2)nc1,inactive,
COc1ccccc1-n1cc([C@@H]2C[C@H]3CN(c4ccccc4)C(=O)[C@]34CCCN24)cn1,inactive,
CCN1CCN(Cc2ccc(NC(=O)c3cc(NC(=O)C(=O)c4c[nH]c5ccccc45)cc(OC)c3)cc2C(F)(F)F)CC1,inactive,
Cc1cccc(C)c1NS(=O)(=O)c1ccc(-c2cnc(C3CC3)o2)cc1,inactive,
O=c1c(Cl)c(Cl)cnn1Cc1nnc(-c2ccccc2Br)o1,inactive,
C=CC(=O)N=c1sc2ccccc2n1-c1ccccc1,inactive,
CCOCCCNC(=O)c1ccc2c(c1)N=C(CC)c1cc(Br)ccc1S2,inactive,
CC(C)C(=O)N1CCN(c2ccc(NC(=O)c3ccc([N+](=O)[O-])o3)cc2)CC1,inactive,
Cc1cc(-n2c(SCC(=O)NCCC3=CCCCC3)nc3n[nH]c(C)c3c2=N)ccc1Cl,inactive,
COc1cc(/C=C2\COC/C(=C\c3cc(OC)c(OC)c(OC)c3)C2=O)cc(OC)c1OC,inactive,
N#Cc1c(N)n(C2OC(CO)C(O)C2O)c2ncnc(N)c12 (stereo not drawn),inactive,
Cn1cc(C2=C(c3ccc(Cl)cc3Cl)C(=O)NC2=O)c2ccccc21,inactive,
COc1cc(-c2cnc3c(NC=O)cc(-c4ccc(C)cc4)cn23)cc(OC)c1OC,inactive,
CCC1(O)C(=O)OCc2c1cc1n(c2=O)Cc2cc3c(N)cccc3nc2-1 (stereo not drawn),inactive,
CCOc1ccccc1C1C2=C(COC2=O)Nc2cc3c(cc21)OCO3 (stereo not drawn),inactive,
Cc1ccc(S(=O)(=O)CCC(=O)c2ccc(F)cc2)cc1,inactive,
NC(=O)c1ccsc1NC(=O)c1ccc([N+](=O)[O-])o1,inactive,
CC(=O)NC(c1ccc2ccccc2c1)c1ccc2cccnc2c1O (stereo not drawn),inactive,

SMILES,outcome,"activity change, negative = cytotoxicity"
Cc1ccc2nc(C)cc(Nc3ccc([N+](=O)[O-])cc3)c2c1,inactive,
C[C@H]1CCCCO[C@H](CN(C)C(=O)Nc2ccc(C(F)(F)F)cc2)[C@@H](C)CN([C@@H](C)CO)C(=O)c2cc(NS(=O)(=O)c3ccc(Cl)cc3)ccc2O1,inactive,
N#Cc1cccc(-c2ccc(C3[C@@H]4CN(C(=O)C5CC5)C[C@H]3N4)cc2)c1 (stereo partly drawn),inactive,
Cc1cccc(C2(c3cccc(C)c3)CC2C(=O)Nc2ccc([N+](=O)[O-])cc2O)c1 (stereo not drawn),inactive,
CN(C)CCNc1ccc(CO)c2sc3ccc(O)cc3c(=O)c12,inactive,
COc1cc(C2C3=C(Nc4ncnn42)c2ccccc2CC3)cc(OC)c1OC (stereo not drawn),inactive,
COc1ccccc1NS(=O)(=O)c1cccc(C(=O)N/N=C/c2ccc([N+](=O)[O-])o2)c1,inactive,
CC(=O)OC1CCC2(C)C(CCC3C4CC=C(C(C)=O)C4(C)OC(=O)CC32)C1 (stereo not drawn),inactive,
CC(=NNC(=S)N1CCC1)c1ccccn1,inactive,
Cn1nnnc1Sc1ncnc2scc(-c3cccc4c3sc3ccccc34)c12,inactive,
C=CCNC(=S)N/N=C(\C)c1ccccn1,inactive,
Cc1cc(NC(=O)c2ccc([N+](=O)[O-])o2)ccc1NC(=O)c1ccco1,inactive,
COc1cc(/C=N/NS(=O)(=O)c2ccc(C)cc2)ccc1OCc1cccc(C(=O)O)c1,inactive,
CC(=NNC(=S)N1CCN(C2CCCCCC2)CC1)c1ccccn1,inactive,
CS(=O)(=O)c1ncc(Cl)c(C(=O)Nc2ccc3ccccc3c2)n1,,1.87% [at 8 µM]
CCS(=O)(=O)c1ncc(Cl)c(C(=O)Nc2ccc(S(=O)(=O)N3CCCC(C)C3)cc2)n1 (stereo not drawn),inactive,
CCC(=O)OCCNc1cc(Sc2nccn2C)c2nonc2c1[N+](=O)[O-],inactive,
COc1cccc2c1C(=O)c1c(O)c3c(c(O)c1C2=O)CC(O)(C(C)=O)CC3OC1CC(N(C)C)C(O)C(C)O1 (stereo not drawn),inactive,

# Assay: cytotoxicity in OVCAR8 ovarian cancer cells, dose response, PAX8 project, cell-based, plate reader, dry powder samples (AID 743197)
# Conditions: series mostly up to 35 µM
row,SMILES,outcome
1,COc1ccc(S(=O)(=O)N2CCCCN3[C@H](CO)[C@H](c4ccc(C#CC(C)C)cc4)[C@H]3C2)cc1,inactive
2,COc1ccc(S(=O)(=O)Nc2ccc3c(c2)C(=O)N([C@@H](C)CO)C[C@H](C)[C@H](CN(C)Cc2ccc(C(F)(F)F)cc2)OCCCC[C@H](C)O3)cc1,inactive
3,N#C[C@H]1[C@@H](c2ccc(C#Cc3ccc(F)cc3)cc2)[C@H](CO)N1C(=O)Nc1ccc(F)cc1,inactive
